Most compounds without a hit are left out; they make up all but 11% or so of the library.
HP1b chromo inh = HTS for Inhibitors of HP1-beta Chromodomain Interactions with Methylated Histone Tails | AlphaScreen HP1-beta / biotin-H3K9me3 peptide binding | Chromobox protein homolog 1 (Homo sapiens), P83916 | 390,000 compounds, 0.56% hits | Potency, µM (doses to about 114 µM), usual class: inhibitors | AID 540317, 2011; further: nearly all actives have a fitted effect of over 70% in size
Target sequence (P83916 whole entry, looked up): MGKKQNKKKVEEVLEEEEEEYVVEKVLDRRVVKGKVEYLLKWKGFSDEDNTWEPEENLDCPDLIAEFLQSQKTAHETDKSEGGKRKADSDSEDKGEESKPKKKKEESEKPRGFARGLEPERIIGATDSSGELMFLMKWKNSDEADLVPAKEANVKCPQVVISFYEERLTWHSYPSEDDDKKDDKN
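AlphaScreen: HP1-beta (50 nM) preformed 30 min with biotin-H3(1-18)K9me3 peptide (50 nM) in PBS pH 7.4, 0.01% Tween-20. Compound added for 30 min at RT, then streptavidin donor/nickel chelate acceptor beads (10 ug/mL) for 30 min.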
L3MBTL1 block = qHTS Assay for the Inhibitors of L3MBTL1. Lethal(3)malignant brain tumor-like protein 1 (Homo sapiens), Q9Y468. AlphaScreen L3MBTL1–H3K9me1 peptide binding. Potency, µM (titrated, usually from 57.1 µM), usual class: inhibitors. 230,000 compounds, 0.66% hits. AID 485360, 2010; further: nearly all actives have a fitted effect of over 60% in size
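AlphaScreen assay: L3MBTL1 (50 nM final) was preincubated 30 min at room temperature with biotinylated H3(1-15)K9me1 peptide (75 nM final), then 30 min with library compounds; streptavidin donor and nickel chelate acceptor beads (10 ug/mL final) added, 30 min dark.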
JMJD2A Tudor inh = qHTS Assay for Inhibitors of JMJD2A-Tudor Domain; 390,000 compounds, 4.4% hits; Potency, µM (titrated, usually from 114 µM), most hits filed as inhibitors; Lysine-specific demethylase 4A (Homo sapiens), O75164; AlphaScreen JMJD2A-Tudor / H3K4me3 peptide binding; further: nearly all actives have a fitted effect of over 50% in size
G9a inh = qHTS Assay for Inhibitors of Histone Lysine Methyltransferase G9a | 350,000 compounds, 8.8% hits | Potency, µM (titrated, usually from 102 µM), usual class: inhibitors | G9a H3K9 monomethylation, AlphaScreen, 2 h; further: nearly all actives have a fitted effect of over 75% in size
Target sequence (Q96KQ7 913-1193 limits assumed): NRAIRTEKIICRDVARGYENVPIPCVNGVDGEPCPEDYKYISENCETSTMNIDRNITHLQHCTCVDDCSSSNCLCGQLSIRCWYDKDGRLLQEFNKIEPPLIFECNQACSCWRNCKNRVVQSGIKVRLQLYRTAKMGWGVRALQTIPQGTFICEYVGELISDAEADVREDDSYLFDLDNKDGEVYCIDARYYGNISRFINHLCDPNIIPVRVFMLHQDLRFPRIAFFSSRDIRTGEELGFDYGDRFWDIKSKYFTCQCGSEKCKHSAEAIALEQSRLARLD
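AlphaScreen read-out: biotin-H3K9 peptide (500 nM) methylation by 20 nM enzyme with 20 uM SAM, 2 h at room temperature after 15 min compound preincubation; anti-monomethyl H3K9 antibody plus donor/acceptor beads, 10 min dark.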
BAZ2B block = qHTS Assay for Inhibitors of BAZ2B | 360,000 compounds, 4.4% hits | Potency, µM (series often up to 114 µM), usual class: inhibitors | Bromodomain adjacent to zinc finger domain protein 2B (Homo sapiens), Q9UIF8 | AlphaScreen BAZ2B-H3K14Ac peptide displacement; further: nearly all actives have a fitted effect of over 60% in size
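In this displacement format the biotinylated H3(5-23) peptide acetylated at Lys14 serves as ligand at 50 nM, with BAZ2B at 50 nM in PBS pH 7.4 containing 0.01% Tween-20. Donor and acceptor beads are 10 ug/mL final.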
Hits are given with their value; ! = repeats disagree; [ ] = remark or other dose. The call rests on the fitted dose curve; in most records, active means well fitted inhibition curve with a large enough effect; inconclusive means small, poorly fitted or top-dose-only effect; inactive means no such curve, though single readings can be large or run the other way.

O=C1CC(c2nc3ccccc3n2CCCCOc2ccccc2)CN1c1ccccc1Cl (configuration not stated) was read as HP1b chromo inh inactive, JMJD2A Tudor inh inactive, G9a inh inactive and BAZ2B block inactive.
Cc1noc(Cn2c(=O)c3cc4c(cc3n(CC(=O)Nc3cccc(Cl)c3)c2=O)OCO4)n1 was read as HP1b chromo inh inactive, JMJD2A Tudor inh inactive, G9a inh inactive and BAZ2B block inactive.
COc1ccc2[nH]c3c(c2c1)[C@@H]1CCN2C(=O)CCC[C@H](C3)[C@H]12 was read as HP1b chromo inh inactive, L3MBTL1 block inactive, JMJD2A Tudor inh inactive, G9a inh 31.6µM and BAZ2B block inconclusive.
For CCc1nc2ccc(C(=O)N(C)CC(=O)Nc3ccc(F)c(F)c3F)cc2nc1CC the results were HP1b chromo inh inactive, L3MBTL1 block inactive, JMJD2A Tudor inh inactive, G9a inh inactive and BAZ2B block inactive.
Screening COc1ccc(/C=C(/C(=O)c2ccc(Cl)cc2Cl)n2cncn2)cc1 returned HP1b chromo inh inactive, L3MBTL1 block inactive, JMJD2A Tudor inh inactive, G9a inh inactive and BAZ2B block inactive.
COc1ccc(-c2csc(NC(=O)CSc3nc(C)nc4sc(C(=O)O)c(C)c34)n2)cc1 was read as HP1b chromo inh 22.4µM, L3MBTL1 block inactive, JMJD2A Tudor inh 22.4µM and BAZ2B block 50.1µM.
CCOc1ccccc1N(CC(=O)N1CCc2ccccc2C1)S(=O)(=O)c1ccccc1 was read as HP1b chromo inh inactive, JMJD2A Tudor inh inactive, G9a inh inactive and BAZ2B block inactive.
CC(=O)c1ccc(OCC(O)CN2CCN(CCO)CC2)cc1 (configuration not stated) was read as HP1b chromo inh inactive, L3MBTL1 block inactive, JMJD2A Tudor inh inactive, G9a inh inactive and BAZ2B block inactive.
Screening Cc1ccc(C(=O)N2CCc3cc(CNC(=O)c4ccnn4C)ccc32)cc1 returned HP1b chromo inh inactive, JMJD2A Tudor inh inactive, G9a inh inactive and BAZ2B block inactive.
CCn1c(-c2cc(-c3cc(OC)ccc3OC)nc3ccccc23)n[nH]c1=S was read as HP1b chromo inh inactive, JMJD2A Tudor inh 20µM, G9a inh 3.55µM and BAZ2B block inconclusive.
Screening N#CCCn1c(=O)c(-c2ccc(Cl)cc2)nc2cnc(N3CCNCC3)nc21 returned G9a inh inactive[0.501 µM].
Screening CCN1CCN(C(=O)c2cc(S(=O)(=O)Nc3ccc(S(C)(=O)=O)cc3)ccc2Cl)CC1 returned HP1b chromo inh inactive, L3MBTL1 block inactive, JMJD2A Tudor inh inactive, G9a inh 50µM and BAZ2B block inactive.
For O=C(Nc1cc(F)ccc1F)C1CCN(C(=O)c2cnn(-c3ccccc3)c2-n2cccc2)CC1 the results were HP1b chromo inh inactive, JMJD2A Tudor inh inactive, G9a inh inactive and BAZ2B block inactive.
Screening O=c1c2c([nH]c3ccccc13)C(=C1CCCC1)CC2 returned HP1b chromo inh inactive, L3MBTL1 block inconclusive, JMJD2A Tudor inh inactive, G9a inh 35.5µM and BAZ2B block inconclusive.
`CCOc1ccc(C(C)=O)cc1N1C(=O)C2C3C=CC(C3=C(C)C)C2C1=O` (configuration not stated) gave HP1b chromo inh inactive, L3MBTL1 block inactive, JMJD2A Tudor inh inactive, G9a inh inconclusive and BAZ2B block inactive.
`O=C1OC(c2ccccc2)=C/C1=C/c1cccs1` gave HP1b chromo inh inactive, L3MBTL1 block inactive, JMJD2A Tudor inh inconclusive, G9a inh 12.6µM and BAZ2B block 10µM.
COc1ccc(S(=O)(=O)N2CCN(CC(=O)Nc3ccc(Cl)c(C(F)(F)F)c3)CC2)cc1 was read as HP1b chromo inh inactive, JMJD2A Tudor inh inactive, G9a inh inactive and BAZ2B block inactive.
O=C1Nc2ccccc2/C1=N\c1sc2c(c1C(=O)Nc1ccccc1)CCCC2 was read as HP1b chromo inh inactive, L3MBTL1 block inactive[11.4 µM], JMJD2A Tudor inh inconclusive, G9a inh 13µM and BAZ2B block inactive.
For COc1cc(C(=O)Nc2c(C(=O)O)[nH]c3ccccc23)cc(OC)c1OC the results were HP1b chromo inh inactive, JMJD2A Tudor inh inactive, G9a inh 15.8µM and BAZ2B block inactive.
`CC(/C=C/c1ccc(Cl)o1)=C\C(=O)O` gave HP1b chromo inh inactive, L3MBTL1 block inconclusive, JMJD2A Tudor inh inactive, G9a inh 50µM and BAZ2B block inconclusive.
Screening CC1CCCN(CCOCCOc2ccc(Cl)cc2Br)C1 (configuration not stated) returned HP1b chromo inh inconclusive, L3MBTL1 block inactive, JMJD2A Tudor inh 2µM, G9a inh inconclusive and BAZ2B block inconclusive.
For Cc1ccc([N+](=O)[O-])cc1NC(=O)/C=C/C(=O)O the results were HP1b chromo inh inactive, L3MBTL1 block inactive, JMJD2A Tudor inh inactive, G9a inh inactive[12.7 µM] and BAZ2B block 79µM.
COc1ccc(CCNC(=O)CC2Nc3ccccc3NC2=O)cc1 (configuration not stated) was read as HP1b chromo inh inactive, L3MBTL1 block inactive, JMJD2A Tudor inh inactive, G9a inh inactive and BAZ2B block inconclusive.
Screening c1ccc(CCc2cccnc2)cc1 returned HP1b chromo inh inactive and JMJD2A Tudor inh inactive.
`O=C(N/N=C/c1cc(Cl)ccc1O)c1ccncc1` gave HP1b chromo inh inactive, L3MBTL1 block 25µM, JMJD2A Tudor inh inconclusive, G9a inh inactive[12.7 µM] and BAZ2B block 20µM.
Screening CCOc1ccccc1CNC(=O)c1cnc2sc(N(CC)CC)nn2c1=O returned HP1b chromo inh inactive, JMJD2A Tudor inh inactive, G9a inh inactive and BAZ2B block inactive.
`COc1ccccc1CN(C)CC(=O)Nc1ccc(Cl)cc1C(F)(F)F` gave HP1b chromo inh inconclusive, L3MBTL1 block inactive, JMJD2A Tudor inh 3.55µM, G9a inh 8.91µM and BAZ2B block 50.1µM.
Screening Cc1ccc(CNS(=O)(=O)c2ccc3[nH]c4c(c3c2)CCCCC4)cc1 returned HP1b chromo inh inactive, JMJD2A Tudor inh inactive, G9a inh inactive and BAZ2B block inactive.
Screening CCOC(=O)c1[nH]cnc1C(=O)Nc1ccc(F)cc1 returned HP1b chromo inh inactive, L3MBTL1 block inactive, JMJD2A Tudor inh inactive, G9a inh 44.7µM and BAZ2B block inconclusive.
`CCN(CC)S(=O)(=O)c1ccc2c(c1)N(CC(=O)N(C)Cc1ccccc1)C(=O)CO2` gave HP1b chromo inh inactive, JMJD2A Tudor inh inactive, G9a inh inactive and BAZ2B block inactive.
Screening NC(=O)c1ccc(NC(=O)CS(=O)(=O)c2cn(CC(=O)N3CCCC3)c3ccccc23)cc1 returned HP1b chromo inh inactive, JMJD2A Tudor inh inactive, G9a inh 25µM and BAZ2B block inactive.
Screening CC1Cc2cc(/C(O)=C3/C(=O)C(=O)N(CCCn4ccnc4)C3c3cccc([N+](=O)[O-])c3)ccc2O1 (configuration not stated) returned HP1b chromo inh inactive, JMJD2A Tudor inh inactive, G9a inh 50.1µM and BAZ2B block inconclusive.
`Cc1c(Cl)cccc1-n1c(-c2cccnc2)n[nH]c1=S` gave HP1b chromo inh inactive, L3MBTL1 block inactive, JMJD2A Tudor inh 35µM, G9a inh inactive[12.7 µM] and BAZ2B block inactive.
For OC1(c2ccccc2Cl)NN=C2CCCCCN21 (configuration not stated) the results were HP1b chromo inh inactive, L3MBTL1 block inactive, JMJD2A Tudor inh 5.6µM, G9a inh 79µM and BAZ2B block inactive.
For Cc1cccc(OCC(=O)NCC2(N3CCN(C)CC3)CCCCC2)c1C the results were HP1b chromo inh inactive, JMJD2A Tudor inh inactive, G9a inh inactive and BAZ2B block inactive.
Screening COc1ccc(-c2ccc(=O)n(CC(=O)Nc3ccccc3C(F)(F)F)n2)cc1 returned HP1b chromo inh inactive, JMJD2A Tudor inh inactive, G9a inh inactive and BAZ2B block inactive.

High-throughput results deposited in PubChem BioAssay by National Center for Advancing Translational Sciences (NCATS).
